From the supplement of paper PMC9694430
Structures can show the parent of a compound that is named as a salt.

How the values were obtained:
Assay in all cases: thermal shift delta Tm vs DMSO control; higher = stronger stabilization (binding)
Conditions in all cases: 12.5 µM; protein concentration 2 µM
LOC_OS01G01410-cb001 = system: LOC_OS01G01410-cb001
Outline: (§1)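 The melting temperature shift given here is a triplicate mean, measured against protein that received only DMSO. Melting temperatures came from Boltzmann fits of differential scanning fluorimetry data on E. coli-expressed, purified rice kinase domain constructs. Each 19.5 μl well contained 2 μM kinase, 100 mM potassium phosphate pH 7.5, 150 mM NaCl, 10% glycerol, 5 × SYPRO Orange and compound in DMSO. Plates were scanned from 25°C to 95°C at 0.05°C/s.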

LOC_OS01G02750-cb003 = system: LOC_OS01G02750-cb003
Outline: as §1

LOC_OS01G10900-cb004 = system: LOC_OS01G10900-cb004
Outline: as §1

LOC_OS01G13800-cb001 = system: LOC_OS01G13800-cb001
Outline: as §1

LOC_OS01G14860-cb001 = system: LOC_OS01G14860-cb001
Outline: as §1

LOC_OS01G21960-cb002 = system: LOC_OS01G21960-cb002
Outline: as §1

LOC_OS01G48390-cb002 = system: LOC_OS01G48390-cb002
Outline: as §1

LOC_OS01G51400-cb002 = system: LOC_OS01G51400-cb002
Outline: as §1

LOC_OS01G52050-cb004 = system: T1, LOC_OS01G52050-cb004
T1 sequence (whole entry): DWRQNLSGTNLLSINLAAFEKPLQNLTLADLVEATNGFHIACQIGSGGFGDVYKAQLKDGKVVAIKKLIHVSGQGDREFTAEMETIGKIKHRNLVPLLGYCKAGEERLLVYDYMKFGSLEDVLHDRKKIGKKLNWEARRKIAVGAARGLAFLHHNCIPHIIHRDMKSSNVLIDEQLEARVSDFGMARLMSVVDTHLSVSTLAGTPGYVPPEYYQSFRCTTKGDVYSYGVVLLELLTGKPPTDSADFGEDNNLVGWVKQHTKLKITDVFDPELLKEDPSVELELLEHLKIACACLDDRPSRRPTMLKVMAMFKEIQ
Outline: as §1

LOC_OS01G39600-cb002 = system: LOC_OS01G39600-cb002
Outline: as §1

Compound | thermal shift delta Tm (LOC_OS01G01410-cb001) | thermal shift delta Tm (LOC_OS01G02750-cb003) | thermal shift delta Tm (LOC_OS01G10900-cb004) | thermal shift delta Tm (LOC_OS01G13800-cb001) | thermal shift delta Tm (LOC_OS01G14860-cb001) | thermal shift delta Tm (LOC_OS01G21960-cb002) | thermal shift delta Tm (LOC_OS01G48390-cb002) | thermal shift delta Tm (LOC_OS01G51400-cb002) | thermal shift delta Tm (LOC_OS01G52050-cb004) | thermal shift delta Tm (LOC_OS01G39600-cb002)
CCCCCCCCc1ccc(CCC(N)(CO)CO)cc1 [Fingolimod (FTY720) HCl] | -0.88 °C | 0.17 °C | -0.2 °C | -1.96 °C | -1.24 °C | -0.97 °C | -0.85 °C | -1.12 °C | -0.88 °C | 
C#Cc1cccc(Nc2ncnc3cc(OCCOC)c(OCCO)cc23)c1 | 1.63 °C | 0.85 °C | 1.08 °C | 0.74 °C | 0.28 °C | 0.99 °C | 2.12 °C | 0.19 °C | 1.63 °C | 2.63 °C
COC(=O)[C@]12CCC(C)(C)C[C@H]1[C@H]1C(=O)C=C3[C@@]4(C)C=C(C#N)C(=O)C(C)(C)[C@@H]4CC[C@@]3(C)[C@]1(C)CC2 [Bardoxolone Methyl] | -2.64 °C | 0 °C | -14.8 °C | -0.32 °C | -4.11 °C | -0.25 °C | -0.51 °C | -7.84 °C | -10.5 °C | 
CC(C)=CC[C@@H](O)C1=CC(=O)c2c(O)ccc(O)c2C1=O [Shikonin] | 5.01 °C | 17.4 °C | 9.19 °C | 2.82 °C | 7.52 °C | 1.95 °C | 5.3 °C | 18.6 °C | 12.1 °C | 
C[S+]([O-])c1ccc(-c2nc(-c3ccc(F)cc3)c(-c3ccncc3)[nH]2)cc1 (stereo unspecified) | 1.61 °C | -0.29 °C | 0.57 °C | 0.79 °C | 2.49 °C | 1.22 °C | 0.4 °C | -0.08 °C | 0.5 °C | 0.18 °C
O=C(NCc1cccc(O)c1)Nc1nc(-c2ccncc2)cs1 | 1 °C | 1.02 °C | 0.6 °C | -0.25 °C | 1.72 °C | 1.09 °C | 1.48 °C | 0.4 °C | 1.09 °C | 
